Compound activity: PubChem BioAssay, several laboratories
Compounds with a hit are over-represented: about 2.4% of the library has one in this group of screens.
Rpn11 inh = Rpn11 (PSMD14) deubiquitinase inhibitors, primary screen, biochemical, fluorescence polarization, uHTS | inhibition, % at 20 µM | human 26S proteasome, Ub4-pepOG fluorescence polarization; 20S core pre-blocked with epoxomicin | 360,000 compounds, 0.59% hits | 26S proteasome non-ATPase regulatory subunit 14 (Homo sapiens), O00487;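 active = inhibition at 20 µM, scaled to each plate's controls, above about 33%, limit read from the data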
PP5 inh = PP5 phosphatase inhibitors, primary screen, biochemical, fluorescence; Serine/threonine-protein phosphatase 5 (Homo sapiens), P53041; purified PP5c, OMFP substrate fluorescence; inhibition, % at 6.7 µM; 320,000 compounds, 0.18% hits; AID 1987, 2009;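 active = inhibition above the campaign's mean inhibition across all tested compounds plus 3 SD, cut at about 9.5% in these data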;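 note: 0% = DMSO only and 100% = 100 µM cantharidin control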
Target sequence (P53041 whole entry, looked up): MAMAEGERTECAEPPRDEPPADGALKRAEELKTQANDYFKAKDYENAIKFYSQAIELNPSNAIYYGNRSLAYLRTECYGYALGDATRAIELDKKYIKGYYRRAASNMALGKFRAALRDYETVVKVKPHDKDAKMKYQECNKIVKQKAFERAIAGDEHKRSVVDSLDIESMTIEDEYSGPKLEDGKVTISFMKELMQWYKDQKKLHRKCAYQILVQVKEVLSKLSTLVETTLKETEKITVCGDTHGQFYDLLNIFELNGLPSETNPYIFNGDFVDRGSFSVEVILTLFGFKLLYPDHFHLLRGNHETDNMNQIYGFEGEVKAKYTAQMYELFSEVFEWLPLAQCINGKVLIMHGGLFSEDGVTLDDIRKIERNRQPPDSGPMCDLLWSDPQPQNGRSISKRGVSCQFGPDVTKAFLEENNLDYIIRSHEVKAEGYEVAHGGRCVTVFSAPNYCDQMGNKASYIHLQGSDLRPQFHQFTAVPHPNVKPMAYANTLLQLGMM
NadD inh = inhibitors of S. aureus NadD, primary screen, biochemical, colorimetric, uHTS; Nicotinate-nucleotide adenylyltransferase NadD (Staphylococcus aureus N315); purified NadD enzyme, colorimetric absorbance read-out; inhibition, % at 20 µM; 360,000 compounds, 0.78% hits; in the data active = inhibition above about 26%
PP1 counter = PP1-alpha phosphatase inhibitors, primary screen, counter-screen for PP5 inhibitor project, biochemical, fluorescence, OMFP substrate, single point; Serine/threonine-protein phosphatase PP1-alpha catalytic subunit (Homo sapiens), P62136; purified PP1alpha; inhibition, % at 6.7 µM; 320,000 compounds, 0.9% hits; AID 2235, 2010;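 active = inhibition above the mean inhibition of all tested compounds plus 3 SD, computed separately for each screening campaign, cut at about 15% in these data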
PREPL inhibitor = PREPL enzyme inhibitors, primary screen, biochemical, fluorescence polarization; inhibition, % at 5.96 µM; recombinant PREPL, fluorescence polarization activity-based probe; 320,000 compounds, 0.68% hits; Prolyl endopeptidase-like (Homo sapiens), Q4J6C6; in the data active = inhibition above about 43%;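 note: 0% = enzyme with DMSO and 100% = wells lacking enzyme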
Rpn11 confirm = Rpn11 (PSMD14) deubiquitinase inhibitors, confirmation, biochemical, fluorescence polarization, single concentration | inhibition, % at 20 µM | 1,900 compounds, 29% hits | shares compounds with Rpn11 inh | AID 602318, 2012 | purified human 26S proteasome, Ub4-pepOG fluorescence polarization; proteasome pretreated with epoxomicin
MMP-2 inh = MMP-2 enzyme inhibition, confirmation, counter-screen for RPN11 inhibitor project, biochemical, fluorescence, single concentration. inhibition, % at 20 µM. shares compounds with Rpn11 inh. recombinant MMP-2, FRET peptide cleavage fluorescence. 1,900 compounds, 4% hits;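 note: human MMP-2 activated beforehand with APMA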
Thrombin inh = bovine thrombin protease inhibition, confirmation, counter-screen for Rpn11 inhibitor project, biochemical, fluorescence polarization, single concentration; shares compounds with Rpn11 inh; bovine thrombin cleavage of Ub4-pepOG; inhibition, % at 20 µM; 1,900 compounds, 13% hits;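 active = mean inhibition at least 40% at 20 µM, or signal 3 deviations below plate average, so some actives read negative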;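 note: plate controls were thrombin with DMSO for no effect and buffer wells lacking thrombin for full effect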
* = called active by the depositor; · = no result given. Cut-off read from the data, not from the text of the source, unless noted: active = inhibition above about 40%; inactive = the rest.

SMILES	Rpn11 inh	PP5 inh	NadD inh	PP1 counter	PREPL inhibitor	Rpn11 confirm	MMP-2 inh	Thrombin inh
CC1Nc2ncnc(N3CCN(c4ccccc4)CC3)c2N(Cc2ccccc2)C1=O (stereo not drawn)	-4	1	0	0	-7	·	·	·
O=C(CNC(=O)c1ccco1)OCc1ccccc1F	-1	·	1	·	-1	·	·	·
Cc1ccc(C2CC(c3cccs3)=NN2S(=O)(=O)c2ccc(C)cc2)cc1 (stereo not drawn)	45*	3	1	5	-1	41*	-12	19
N/C(=N\OC(=O)c1ccccc1Cl)c1ccccc1	1	-1	-12	-1	-1	·	·	·
O=C(NCCNC(=O)c1cc(Cl)ccc1Cl)c1ccccn1	-2	5	5	-2	-11	·	·	·
C/C(=N\Nc1ccc([N+](=O)[O-])cc1)c1ccc(-n2nncc2C)cc1	62*	0	1	1	18	20	0	-17
O=C(O)c1cccnc1SC1CC(=O)N(c2cccc(C(F)(F)F)c2)C1=O (stereo not drawn)	8	-2	2	-4	-5	·	·	·
COc1ccc(N2CCN(C(=O)c3ccc4c(c3)NC(=O)C(CSCc3ccccc3F)N4)CC2)cc1 (stereo not drawn)	47*	·	56*	·	·	31	30	22
CC(Nc1ccc(Br)cn1)c1cc(Cl)ccc1O (stereo not drawn)	73*	·	0	·	·	6	8	4
FC(F)(F)C(F)(F)C(F)(F)c1nnc2ccc(N3CCOCC3)nn12	92*	2	4	-1	6	-10	-20	-10
Cc1ccc(-c2nc(NC(=O)CSc3nnc4scc(-c5ccccc5)n34)ns2)cc1	60*	-1	13	-6	2	7	-30	-2
CCCn1c(SCC(=O)Nc2cc(Cl)ccc2OC)nc(O)cc1=O	15	2	6	2	-2	·	·	·
CC(=O)Nc1ccc(NC(=O)c2ccc(COc3ccc4c(C)cc(=O)oc4c3)cc2)cc1	·	-6	·	0	1	·	·	·
Cc1ccccc1C(=O)/C=C1/SCC(=O)N1C	71*	1	-2	-1	3	49*	0	35
COc1cc2cc3c(N)c(C(=O)Nc4sc(C)c(C)c4C#N)sc3nc2cc1OC	84*	0	8	12	3	48*	6	31
COc1ccc(CN2CCN(C(=O)C3CCN(C(=O)Nc4ccccc4)CC3)CC2)cc1OC	3	·	-1	·	11	·	·	·
COc1ccc(-c2ccc3c(c2)O/C(=C\c2ccsc2)C3=O)cn1	39*	·	13	·	3	-1	-11	-16
O=C(CCN1CCc2ccccc2C(c2ccccc2)C1)c1ccc2c(c1)OCCO2 (stereo not drawn)	57*	1	-2	-3	-42	-13	-29	-12
CCC(=O)N1CCN(c2nc3ccccc3s2)CC1	0	3	1	-4	14	·	·	·
CCSc1nc2sc3c(c2c(=O)n1-c1ccccc1)CCN(C)C3	53*	1	0	4	15	7	-12	14
O=C(O)c1ccc(N=NN2CCCCCC2)cc1	2	-6	-1	-5	-2	·	·	·
Cc1nc(NC(=O)c2ccccc2)sc1-c1csc(Nc2ccc(C(=O)O)cc2)n1	4	·	12	·	·	·	·	·
O=C1c2ccccc2/C(=C\c2ccc(Br)s2)N1c1ccccc1	41*	·	11	·	11	-3	1	2
C#CCOCCOCCOCCNc1nc(N2CCN(C(=O)[C@H](Cc3cc4ccccc4[nH]3)n3cc(C(N)CC(C)C)nn3)CC2)nc(N2CCN(C(=O)[C@H](CCC(=O)O)n3cc(C(N)[C@H](C)CC)nn3)CC2)n1 (stereo partly drawn)	3	0	0	0	22	·	·	·
CCCc1cc(=O)oc2cc(OCC(=O)NCc3cccs3)ccc12	0	4	-2	-1	-6	·	·	·
